Results: PubChem BioAssay
Active and inactive are the calls of the source.

Test system: Wnt5a (protein binding on small-molecule microarray)
Experiment: small molecules binding Wnt5a protein – biophysical, small-molecule microarray, 635/667 nm fluorescence, primary screen (AID 1142);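 also: fluorescence read at 667 nm with signal to noise per printed feature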
Settings: 635 nm fluorescence, higher = more signal

Row | Compound | composite z-score
1 | CCN(CC)c1ccc(N2CC=CC34O[C@@H]5/C=C\CCCOC(=O)C5[C@H]3C(=O)N(CCO)[C@@H]4C2=O)cc1 (some centres undefined) | -0.6
2 | C=CCNC(=O)[C@@H]1[C@H]2C(=O)O[C@H](c3ccccc3)[C@H](c3ccccc3)N2[C@H](c2ccccc2OCCO)[C@@]12C(=O)N(C(=O)OCCOC)c1ccc(C#CCNC(N)=O)cc12 | 0.0308
3 | O=C1C[C@]2(c3ccc([N+](=O)[O-])cc3)C(=O)N(CCN3CCOCC3)c3cc(CO)ccc3[C@H]2N1C1CCCCC1 | -0.179
4 | CN1C(=O)C2C=CC(C(O)C3CC=CCC3)N(NC(=O)OC(C)(C)C)C2C1=O (centres undefined) | 0.154
5 | COCCCNC(=O)C1N=C(c2ccc(OCCCO)cc2)N(c2ccccc2)O1 (centres undefined) | 0.282
6 | C=C(COC)/C(=C/C[C@H](OC(=O)c1ccncc1)c1ccc(OCCO)cc1)c1cnc2ccccc2c1 | 0.638
7 | C=CC[C@@]1(C(=O)N(C)C)N=C(c2ccc(OCCCO)cc2)O[C@@H]1c1ccccc1N=[N+]=[N-] | 0.554
8 | C=CCOC(=O)[C@H]1[C@@H]2C(=O)O[C@@H](c3ccccc3)[C@@H](c3ccccc3)N2[C@@H](c2ccc(OCCOC(=O)[C@@H]3C[C@@H]4C(=O)N[C@@H](CCCC[N+](C)(C)C)C(=O)N4[C@@H]3c3ccc(O)cc3)cc2)[C@]12C(=O)Nc1ccccc12 | 0.444
9 | O=C1NC(=O)C2C1C=CC(C(O)c1cccc3ccccc13)N2Nc1ccccn1 (centres undefined) | 0.0051
10 | COc1ccc(C(=O)Nc2cccc(CN3C(=O)[C@]4(O[C@H](CCO)[C@@H]([Si](C)(C)c5ccc(OC)cc5)[C@@H]4C)c4ccccc43)c2)cc1 | 0.24
11 | COC(=O)c1c(CC[C@@H](CO)NC(=O)N2CCC[C@H]2Cn2cc(-c3ccccn3)nn2)oc(C(C)=O)c1C(=O)OC | -0.249
12 | C=CCN1C(=O)[C@]2(O[C@H](CCO)[C@@H]([Si](C)(C)c3ccc(OC)cc3)[C@@H]2C)c2cc(N3C(=O)c4cccc5cccc3c45)ccc21 | -0.0476
13 | O=C(NCc1ccccc1)[C@@]1(CCS(=O)(=O)c2ccccc2)N=C(c2ccc(OCCCO)cc2)O[C@H]1c1ccccc1 | 0.794
14 | CC(C)C(=C=CC[C@@H](O)c1ccccc1OCCO)CCO | -0.0322
15 | O=C(NCC(F)(F)F)[C@@H]1c2ccccc2C(=O)N(C2CCCCC2)[C@H]1c1ccc(CO)cc1 | -0.107
16 | CN1C(=O)C2C=CC(C(O)c3cccs3)N(Nc3ccccc3)C2C1=O (centres undefined) | 0.455
17 | COc1cc2c(cc1O)C(C1CC1)N(Cc1cc3c(cc1Br)OCO3)CC2 (centres undefined) | -0.481
18 | COCCOC(=O)N1C(=O)[C@@]2(c3cc(C#CCCO)ccc31)[C@H](c1ccc(OCCO)cc1)N1[C@H](c3ccccc3)[C@H](c3ccccc3)OC(=O)[C@H]1[C@@H]2C(=O)N1CCN(c2ncccn2)CC1 | -0.0738
19 | O=C1O[C@H](c2ccccc2)[C@H](c2ccccc2)N2[C@H]1[C@@H](C(=O)NC[C@H](O)c1ccccc1)[C@]1(C(=O)Nc3ccccc31)[C@H]2c1ccc(OCCO)cc1 | 0.187
20 | O=C1c2ccccc2[C@](Cc2ccccc2I)(C(=O)NC2CC2)[C@H](c2ccc(CO)cc2)N1C1CCCCC1 | 0.557
21 | CC(=O)NCCCC[C@@H]1NC(=O)[C@@H]2C[C@H](C(=O)NCCCCCCNC(=O)CS)[C@H](c3cccc(OCCO)c3)N2C1=O | 0.611
22 | COCCOC(=O)N1C(=O)[C@@]2(c3cc(C#CC4=CCCCC4)ccc31)[C@H](C(=O)N1CCc3cc(OC)c(OC)cc3C1)[C@H]1C(=O)O[C@H](c3ccccc3)[C@H](c3ccccc3)N1[C@@H]2c1ccc(OCCO)cc1 | 0.538
23 | COCCOC(=O)N1C(=O)[C@@]2(c3cc(C#CC4=CCCCC4)ccc31)[C@H](C(=O)Nc1nc3ccccc3s1)[C@H]1C(=O)O[C@H](c3ccccc3)[C@H](c3ccccc3)N1[C@@H]2c1ccccc1OCCO | 0.697
24 | COc1ccc(C(O)C2C=CC3C(=O)N(c4ccccc4)C(=O)C3N2Nc2ccc(C(C)C)cc2)cc1OCc1ccccc1 (centres undefined) | 0.409

Test system: not listed separately
Experiment: ATP-based viability of Huh7 replicon cells – cell-based, CellTiter-Glo luminescence, basal, 48 h, cytotoxicity control for HCV replication inhibitor project, primary screen (AID 1143);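 also: Huh7 hepatoma cells carrying a hepatitis C replication reporter with no stimulus; test concentration not given here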
Settings: higher = more signal, called active from +8 up or from −8 down

Row | Compound | z-score
25 | CN(C)C(=O)[C@]1(Cc2ccccc2N=[N+]=[N-])N=C(c2ccc(OCCCO)cc2)O[C@@H]1c1ccccc1 | -4.59 (inactive)
26 | CCCCCC1=C2CNC(CCC)(C(=O)OC)C=C2C(C)C1=O (centres undefined) | -0.86 (inactive)
27 | COCCOC(=O)N1C(=O)[C@@]2(c3cc(C#CCCO)ccc31)[C@H](C(=O)N1CCc3cc(OC)c(OC)cc3C1)[C@H]1C(=O)O[C@H](c3ccccc3)[C@H](c3ccccc3)N1[C@@H]2c1ccc(O)cc1 | -0.173 (inactive)
28 | O=C(NCc1ccccc1)[C@@]1(Cc2ccccc2)N=C(c2ccc(OCCCO)cc2)O[C@H]1c1ccccc1 | -3.5 (inactive)
29 | CC(C)c1ccc(NN2C(C(O)c3cc(C(F)(F)F)cc(C(F)(F)F)c3)C=CC3C(=O)N(c4ccccc4)C(=O)C32)cc1 (centres undefined) | -2.86 (inactive)
30 | CN1C(=O)[C@]2(Cc3ccccc3)N=C(c3ccc(OCCCO)cc3)O[C@@H]2c2ccccc21 | -4.61 (inactive)
31 | CC(C)(C)OC(=O)CC[C@]1(C(=O)NCC(O)CO)COC(c2ccc(OCCCO)cc2)=N1 (some centres undefined) | -0.0229 (inactive)
32 | CCOC(=O)C[C@H]1[C@H](OC(=O)c2cc3ccccc3oc2=O)[C@@H](NC(=O)Cc2ccc(OC)cc2)c2cc(OCCCO)ccc2N1C(=O)c1ccccc1 | -3.21 (inactive)
33 | COc1ccc(CCNC(=O)[C@@]2(Sc3ccc(C)cc3)CC(=O)N(C3CCCCC3)[C@@H]2c2ccc(CO)cc2I)cc1 | -2.23 (inactive)
34 | COc1ccc(C(=O)O[C@H]2CC[C@]3(C)C4=C(CCC3C2(C)C)[C@]2(C)CC[C@H]([C@H](C)CCCC(C)C)[C@@]2(C)CC4)cc1 (some centres undefined) | -1.02 (inactive)
35 | CCOC(=O)C[C@H]1[C@H](OC(=O)Cc2ccc3c(c2)OCO3)[C@@H](NC(=O)c2ccc3ccccc3c2)c2cc(OCCCO)ccc2N1C(=O)c1ccccc1 | -0.23 (inactive)
36 | CCN(CC)c1ccc(N2CC=CC34O[C@@H]5/C=C\CCCOC(=O)C5[C@H]3C(=O)N(CCO)[C@@H]4C2=O)cc1 (some centres undefined) | -0.117 (inactive)
37 | C=CCNC(=O)[C@@H]1[C@H]2C(=O)O[C@H](c3ccccc3)[C@H](c3ccccc3)N2[C@H](c2ccccc2OCCO)[C@@]12C(=O)N(C(=O)OCCOC)c1ccc(C#CCNC(N)=O)cc12 | -0.952 (inactive)
38 | O=C1C[C@]2(c3ccc([N+](=O)[O-])cc3)C(=O)N(CCN3CCOCC3)c3cc(CO)ccc3[C@H]2N1C1CCCCC1 | -2.16 (inactive)
39 | CN1C(=O)C2C=CC(C(O)C3CC=CCC3)N(NC(=O)OC(C)(C)C)C2C1=O (centres undefined) | 0.248 (inactive)
40 | COCCCNC(=O)C1N=C(c2ccc(OCCCO)cc2)N(c2ccccc2)O1 (centres undefined) | -2.78 (inactive)
41 | C=C(COC)/C(=C/C[C@H](OC(=O)c1ccncc1)c1ccc(OCCO)cc1)c1cnc2ccccc2c1 | -0.593 (inactive)
42 | C=CC[C@@]1(C(=O)N(C)C)N=C(c2ccc(OCCCO)cc2)O[C@@H]1c1ccccc1N=[N+]=[N-] | -2.25 (inactive)

Row | Compound | z-score
43 | C=CCOC(=O)[C@H]1[C@@H]2C(=O)O[C@@H](c3ccccc3)[C@@H](c3ccccc3)N2[C@@H](c2ccc(OCCOC(=O)[C@@H]3C[C@@H]4C(=O)N[C@@H](CCCC[N+](C)(C)C)C(=O)N4[C@@H]3c3ccc(O)cc3)cc2)[C@]12C(=O)Nc1ccccc12 | -2.47 (inactive)
44 | O=C1NC(=O)C2C1C=CC(C(O)c1cccc3ccccc13)N2Nc1ccccn1 (centres undefined) | 0.697 (inactive)
45 | COc1ccc(C(=O)Nc2cccc(CN3C(=O)[C@]4(O[C@H](CCO)[C@@H]([Si](C)(C)c5ccc(OC)cc5)[C@@H]4C)c4ccccc43)c2)cc1 | -8.03 (active)
46 | COC(=O)c1c(CC[C@@H](CO)NC(=O)N2CCC[C@H]2Cn2cc(-c3ccccn3)nn2)oc(C(C)=O)c1C(=O)OC | -1.44 (inactive)
47 | C=CCN1C(=O)[C@]2(O[C@H](CCO)[C@@H]([Si](C)(C)c3ccc(OC)cc3)[C@@H]2C)c2cc(N3C(=O)c4cccc5cccc3c45)ccc21 | -7.91 (inactive)
48 | O=C(NCc1ccccc1)[C@@]1(CCS(=O)(=O)c2ccccc2)N=C(c2ccc(OCCCO)cc2)O[C@H]1c1ccccc1 | -2.09 (inactive)
49 | CC(C)C(=C=CC[C@@H](O)c1ccccc1OCCO)CCO | -3.75 (inactive)
50 | O=C(NCC(F)(F)F)[C@@H]1c2ccccc2C(=O)N(C2CCCCC2)[C@H]1c1ccc(CO)cc1 | -1.51 (inactive)
51 | CN1C(=O)C2C=CC(C(O)c3cccs3)N(Nc3ccccc3)C2C1=O (centres undefined) | 0.593 (inactive)
52 | COc1cc2c(cc1O)C(C1CC1)N(Cc1cc3c(cc1Br)OCO3)CC2 (centres undefined) | -5.73 (inactive)
53 | COCCOC(=O)N1C(=O)[C@@]2(c3cc(C#CCCO)ccc31)[C@H](c1ccc(OCCO)cc1)N1[C@H](c3ccccc3)[C@H](c3ccccc3)OC(=O)[C@H]1[C@@H]2C(=O)N1CCN(c2ncccn2)CC1 | -0.361 (inactive)
54 | O=C1O[C@H](c2ccccc2)[C@H](c2ccccc2)N2[C@H]1[C@@H](C(=O)NC[C@H](O)c1ccccc1)[C@]1(C(=O)Nc3ccccc31)[C@H]2c1ccc(OCCO)cc1 | -2.93 (inactive)
55 | O=C1c2ccccc2[C@](Cc2ccccc2I)(C(=O)NC2CC2)[C@H](c2ccc(CO)cc2)N1C1CCCCC1 | -3.43 (inactive)
56 | CC(=O)NCCCC[C@@H]1NC(=O)[C@@H]2C[C@H](C(=O)NCCCCCCNC(=O)CS)[C@H](c3cccc(OCCO)c3)N2C1=O | 0.206 (inactive)
57 | COCCOC(=O)N1C(=O)[C@@]2(c3cc(C#CC4=CCCCC4)ccc31)[C@H](C(=O)N1CCc3cc(OC)c(OC)cc3C1)[C@H]1C(=O)O[C@H](c3ccccc3)[C@H](c3ccccc3)N1[C@@H]2c1ccc(OCCO)cc1 | -0.571 (inactive)
58 | COCCOC(=O)N1C(=O)[C@@]2(c3cc(C#CC4=CCCCC4)ccc31)[C@H](C(=O)Nc1nc3ccccc3s1)[C@H]1C(=O)O[C@H](c3ccccc3)[C@H](c3ccccc3)N1[C@@H]2c1ccccc1OCCO | -5.66 (inactive)
59 | COc1ccc(C(O)C2C=CC3C(=O)N(c4ccccc4)C(=O)C3N2Nc2ccc(C(C)C)cc2)cc1OCc1ccccc1 (centres undefined) | -0.0843 (inactive)
